Assay results as given in PubChem BioAssay AID624287 (National Center for Advancing Translational Sciences (NCATS), 2012).
Among all 340,000 compounds or so, about 420 (0.12%) were called active. Where a call stands in place of a potency, no number is given. Not shown: some 10% with an inconclusive outcome. Many of the other results were omitted from the sample, so actives are more common in it than they were. Values without a mark were called inactive. Calls follow the shape of the dose curve; as a rule, active = well fitted activation curve with a large enough effect; inconclusive = small, poorly fitted or top-dose-only effect, or another doubt; inactive = no such curve, though single readings can be large or run the other way; cell line not stated here.

Assay: qHTS for Agonist of gsp, the Etiologic Mutation Responsible for Fibrous Dysplasia/McCune-Albright Syndrome: qHTS; also: nearly all actives have a fitted effect of over 60% in size;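 as to activation (cAMP increase): phosphodiesterase inhibitor Ro 20-1724 added with compounds to block cAMP breakdown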
Conditions: gsp mutant cells, cAMP HTRF, 30 min; series mostly up to 76.9 µM
In short: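 Cells stably selected in G418 were plated at 2000/well, grown 16-24 hr, then given compounds in DMSO with the PDE inhibitor […] (300 uM solution added) for 30 min at 37C; cAMP was read by HTRF.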
Potency is read from the fitted curve at half-maximal effect.

SMILES | Potency | activation (cAMP increase)
Cc1ccc(C(=O)OCC(=O)NC2CCCCCCC2)cc1C | inactive | –
Cc1ccc(S(=O)(=O)/N=C2\C=C(NS(=O)(=O)c3ccc(C)cc3)C(=O)c3ccccc32)cc1 | inactive | –
CN(c1ccccc1)S(=O)(=O)c1ccc(C(=O)NCc2cccnc2)cc1 | inactive | –
COc1ccc(C2/C(=C(/O)c3ccc(OC(C)C)cc3)C(=O)C(=O)N2CCCN2CCOCC2)cc1 (stereo not drawn) | inactive | –
CC(OC(=O)c1ccc(NC(=O)CC#N)cc1)C(=O)Nc1ccc(S(=O)(=O)N2CCCC2)cc1 (stereo not drawn) | inactive | –
CCOc1cc(/C=N/NC(=O)c2ccncc2)cc(Br)c1O | inactive | –
O=S1(=O)CCN(C2CCCCCCCCCCC2)CC1 | inactive | –
COc1cccc(-n2c(=S)[nH]c3c(oc4ccccc43)c2=O)c1 | 15.8 µM (active) | –
CCOC(=O)c1cc(-c2sc(NC(=O)c3ccccc3)nc2C)n(Cc2ccccc2)n1 | inactive | –
C=CCn1c(SCC(=O)CC(=O)OCC)nc2cc(C(=O)N3CCC(C(N)=O)CC3)ccc2c1=O | – | 4.18% [at 15.4 µM]
O=C1CCC(C(=O)OCC(=O)Nc2ccc(OC(F)F)cc2)=NN1 | inactive | –
COc1ccc(C(C)(C)C)cc1NC(=O)CN(C)C1=NS(=O)(=O)c2ccccc21 | inactive | –
CCN(CC)C(=O)C1=C(C)N(Cc2ccc(F)cc2)C(=O)C(CC(=O)NCc2cccc3ccccc23)C1 (stereo not drawn) | inactive | –
COc1ccccc1-c1n[nH]nc1C1=CC(=O)CC(C)(C)C1 | inactive | –
COc1cc(C)c(CN2CCN(C(=O)CCC(=O)c3ccc(C)s3)CC2)cc1OC | inactive | –
NC(=O)Cc1ccc2sc(-c3ccccc3)nc2c1 | inactive | –
COc1cccc2c1OCC(CN1CCN(C3CCCCC3)C(CCO)C1)=C2 (stereo not drawn) | 7.94 µM (active) | –

SMILES | Potency | activation (cAMP increase)
CCN(CC)C(=O)C1=C(C)N(Cc2ccc(C(C)(C)C)cc2)C(=O)C(CC(=O)NCc2cccc3ccccc23)C1 (stereo not drawn) | inactive | –
O=C1CC[C@@H](C(=O)N2CSC[C@@H]2C(=O)Nc2ccc(C(F)(F)F)cc2)N1 | inactive | –
CC1(C)CN(CCc2ccccc2)C(=O)[C@H]1CC(=O)Nc1ccc(Br)cc1 | inactive | –
CC1(c2cccc(Br)c2)NC(=O)N(CC(=O)NCCC2=CCCCC2)C1=O (stereo not drawn) | inactive | –
O=C(Cc1ccc([N+](=O)[O-])cc1)NCCS(=O)(=O)N1CCN(c2ccccc2)CC1 | inactive | –
Cc1ccc(-c2ccc(CN3C(C(C)C)C(=O)N(Cc4cn(CCC5OCCO5)nn4)CCS3(=O)=O)cc2)cc1 (stereo not drawn) | inactive | –
CCCCCCNC(=O)O[C@H]1CN(C(=O)OC(C)C)N(C(=O)OC(C)C)[C@@H]2CN(S(=O)(=O)c3ccc(C)cc3)C[C@]12O | inactive | –
CSc1ncccc1C(=O)N1CCCC(Nc2ccc(F)c(F)c2)C1 (stereo not drawn) | inactive | –
COc1ccccc1C(=O)NC(=S)Nc1ccc(N2CCOCC2)cc1 | inactive | –
O=C1C(=O)N(CCCN2CCOCC2)C(c2ccc([N+](=O)[O-])cc2)/C1=C(\O)c1ccc2c(c1)OCCO2 (stereo not drawn) | inactive | –
COc1ccc(CN2C(=O)C(CC(=O)NCCCCc3ccccc3)CC(C(=O)N3CCOCC3)=C2C)cc1 (stereo not drawn) | inactive | –
CCN(CC)C(=O)C1=C(C)N(Cc2ccccc2)C(=O)C(CC(=O)NC(c2ccccc2)c2ccccc2)C1 (stereo not drawn) | inactive | –
CCOC(=O)C1CCN(C(=O)c2ccc3c(=O)n4nc(Nc5ccccc5CC)sc4nc3c2)CC1 | inactive | –
O=C(N=C1SC2CS(=O)(=O)CC2N1Cc1ccccc1)c1ccccc1 (stereo not drawn) | inactive | –
CCN(CC)C(=O)C1=C(C)N(Cc2ccc(OC)cc2)C(=O)C(CC(=O)NCc2ccco2)C1 (stereo not drawn) | inactive | –
O=C(CSc1ccc(Cl)cc1)NC1CC1 | inactive | –
